Assay outcomes as filed in PubChem.
RecA intein inh = Mtb RecA intein splicing inhibitors, primary screen, biochemical, fluorescence, HTS. Protein RecA (Mycobacterium tuberculosis (strain ATCC 25618 / H37Rv)), P9WHJ3. cell-free RecA intein splicing. inhibition, % (test concentration not listed). actives 0.75% (n = 290,000). AID 2221, 2009; in the data active means inhibition above about 30%; inconclusive means no clear call, values can overlap the other calls;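 further: 0% = vehicle wells and 100% = reference inhibitor control wells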
Target sequence (P9WHJ3 whole entry, looked up): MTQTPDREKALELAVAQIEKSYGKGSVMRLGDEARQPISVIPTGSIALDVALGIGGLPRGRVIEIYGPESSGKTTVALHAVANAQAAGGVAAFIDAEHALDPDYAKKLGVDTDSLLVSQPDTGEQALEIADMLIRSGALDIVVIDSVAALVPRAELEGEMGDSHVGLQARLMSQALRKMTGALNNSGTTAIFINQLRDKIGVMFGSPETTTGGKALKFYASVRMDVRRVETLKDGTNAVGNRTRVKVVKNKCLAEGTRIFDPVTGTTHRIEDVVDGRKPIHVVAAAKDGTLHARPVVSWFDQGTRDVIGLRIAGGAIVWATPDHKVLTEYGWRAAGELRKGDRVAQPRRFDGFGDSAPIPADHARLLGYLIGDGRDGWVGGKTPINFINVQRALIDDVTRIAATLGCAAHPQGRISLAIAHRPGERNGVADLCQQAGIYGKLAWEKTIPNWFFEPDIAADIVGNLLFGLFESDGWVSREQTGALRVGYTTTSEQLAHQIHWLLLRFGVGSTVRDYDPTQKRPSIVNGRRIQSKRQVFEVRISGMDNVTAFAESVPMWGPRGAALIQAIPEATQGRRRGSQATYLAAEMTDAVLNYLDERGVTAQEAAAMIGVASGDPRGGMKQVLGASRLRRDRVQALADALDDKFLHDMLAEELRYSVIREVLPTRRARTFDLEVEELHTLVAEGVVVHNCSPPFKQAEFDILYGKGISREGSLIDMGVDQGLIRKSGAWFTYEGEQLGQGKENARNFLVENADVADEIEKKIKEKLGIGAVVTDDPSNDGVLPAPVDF
PrP 5UTR inh = inhibition of PrP 5' UTR reporter expression. actives 0.35% (n = 340,000). inhibition, % (test concentration not listed). cell-based PrP 5' UTR mRNA reporter, plate reader; in the data active means inhibition above about 52%; further: 0 = median of the neutral control wells
PfHsp40 rescue = rescue of yeast from PfHsp40 toxicity, primary screen, S. cerevisiae, ATP luminescence | actives 0.68% (n = 340,000) | growth rescue, % at 12.5 µM | AID 504582, 2011 | S. cerevisiae expressing PfHsp40, growth rescue; in the data active means growth rescue above about 28%, passing the limit was not always enough; inconclusive means no clear call, values can overlap the other calls;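 further: yeast W303a lacking pdr1 and pdr3 grown in galactose medium; growth measured after three days at 30 °C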
BJeLR lethal = MLPCN primary cell-based screen for lethality selective to Ras in HRASV12 cells; actives 0.17% (n = 300,000); inhibition, % (no concentration beside the values); AID 1554, 2009; BJeLR (HRASV12) viability, CellTiter-Glo ATP luminescence, 48 h; in the data active means inhibition above about 50%; inconclusive means no clear call, values can overlap the other calls
PrPC TRFRET = inhibitors of human cell surface prion protein PrPC, primary screen, cell-based, TR-FRET. inhibition, % at 13.8 µM. AID 720596, 2013. TR-FRET read-out. actives 0.43% (n = 370,000); in the data active means inhibition above about 24%; further: 0% = median of the test wells and 100% = reference compound wells
PriA SSB inh = inhibitors of Klebsiella pneumoniae PriA binding to SSB C-terminal tail, primary screen, biochemical, AlphaScreen; PriA–SSB C-terminal tail interaction (Klebsiella pneumoniae); AlphaScreen SSBct-PriA binding, biotinylated peptide; inhibition, % at 33 µM; actives 0.6% (n = 430,000); in the data active means inhibition mostly above about 37%, no sharp cut-off; inactive means mostly below about 20%;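 further: plate controls were negative control peptide for no effect and reference peptide for full effect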
Active calls of the source: *; ? = inconclusive; . = no result shown; + = active, no number; ! = not confirmed by another sample. In the library only some 1.9% were active in any assay of this set; here they are far more common.

SMILES | RecA intein inh | PrP 5UTR inh | PfHsp40 rescue | BJeLR lethal | PrPC TRFRET | PriA SSB inh
Cc1ccc(OCc2nc(C#N)c(N3CCCCC3)o2)cc1 | 2 | -9 | 7 | 18 | -5 | 45*
COc1cc(OC)cc(C(=O)NC(=S)NNC(=O)[C@H]2C[C@@H]2c2ccccc2)c1 | 0 | -20 | 11 | -3 | 2 | 0
COc1ccc(-c2cc3nc(-c4ccccc4)cc(N4CCCC(O)C4)n3n2)cc1 (stereo not drawn) | 0 | -14 | 66* | 4 | -5 | -5
COCCN(Cc1ccoc1)C(=O)c1cnoc1C | . | . | . | . | . | 5
Cn1c(=O)c2c(nc(CN3CCc4ccccc4C3)n2CCCO)n(C)c1=O | 4 | -12 | -1 | -5 | 3 | 6
Cc1oc2c(c1C(=O)c1ccccc1)C(=O)C(=O)c1ccccc1-2 | 12 | -60 | 97* | 13 | -5 | 26
CC(=NNc1ccc(Cl)c(C(=O)O)c1)c1cccc2ccccc12 | . | . | . | . | . | -19
Cc1ccc(C(C)C)c(OCCn2c3ccccc3c3nc4ccccc4nc32)c1 | . | . | . | . | . | -11
COC(=O)NC(C)Cc1ccoc1 (stereo not drawn) | . | . | . | . | . | -10
O=C(NCc1ccnc(-c2ccsc2)c1)c1cccc(Cl)c1 | . | . | . | . | . | -7
Cc1onc(-c2ccccc2)c1C(=O)NNC(=S)NC(=O)c1ccc2c(c1)OCO2 | 16 | -20 | 48* | -7 | -7 | 6
O=C(Nc1nccn(-c2ccc(Br)cc2)c1=O)c1ccncc1 | . | . | . | . | . | 4
CC/C(=C(/CC)c1ccc(O)cc1)c1ccc(O)cc1 | 14 | . | 107* | -4 | 1 | -4
CN1/C(=C\C(=O)c2cccs2)C(C)(C)c2ccccc21 | -23 | -33 | 153* | 1 | 2 | -98
Cn1c(=O)cc(OCCCC(=O)NCc2cccnc2)c2ccccc21 | 1 | -8 | 1 | -3 | -1 | -3
O=C(NCc1ccccn1)c1ccc(Cn2c(=S)[nH]c3ccccc3c2=O)cc1 | 0 | -7 | -1 | 5 | -1 | -6
COc1ccc(-c2cccc(NS(=O)(=O)c3ccc4c(c3)CCCC4)c2)nn1 | . | . | . | . | . | 19
O=c1cc(-c2c(F)c(F)c(F)c(F)c2F)oc2ccccc12 | 29 | -26 | 0 | -8 | 2 | -11
O=S(=O)(c1ccc(Cl)cc1)N1CCC2(CC1)OCCN2S(=O)(=O)c1cccs1 | 12 | -12 | 55* | 11 | -2 | -5
S=C1NCNCN1 | . | . | . | . | . | 5
CCOc1ccc(Cl)cc1-c1cc(C(=O)Nc2ccc(OC)cc2OC)[nH]n1 | . | . | . | . | 13 | .
Cc1ccc2nc(N3CCN(CCO)CC3)nc(-c3ccccc3)c2c1 | -269 | -9 | 0 | -5 | -17 | 38*!
CC(C)Cn1c(N)c(C(=O)COC(=O)C2Cc3ccccc3CN2S(C)(=O)=O)c(=O)n(C)c1=O (stereo not drawn) | . | -1 | 50* | . | 18 | -3
CCN(CC)CCOc1ncnc2c1oc1ccccc12 | 0 | -50 | -1 | 7 | -3 | -9
Oc1cccc(C=NNC(=S)NCCN2CCOCC2)c1O | . | . | . | . | . | 58*
SMILES | RecA intein inh | PrP 5UTR inh | PfHsp40 rescue | BJeLR lethal | PrPC TRFRET | PriA SSB inh
O=C1NCCN1C(=O)N(Cc1ccsc1)Cc1ccco1 | . | . | . | . | . | -6
COC(=O)c1cc(NS(=O)(=O)c2ccc(N3CCC(C)CC3)c([N+](=O)[O-])c2)cc(C(=O)OC)c1 | 3 | -2 | 1 | -7 | 5 | 56*
CCCC(=O)N1CCN(c2ccc(NC(=O)c3ccc([N+](=O)[O-])o3)cc2Cl)CC1 | -1 | -61 | ? | -9 | 40* | 6
c1ccc2c(C(c3ccc4c(c3)OCO4)c3c[nH]c4ccccc34)c[nH]c2c1 | . | . | . | . | . | 37*
N/C(Cc1cccc2ccccc12)=N\OC(=O)c1ccccc1F | 26 | -5 | 1 | 0 | -13 | .
O=C(COC(=O)c1ccc([N+](=O)[O-])o1)NC1CCCC1 | . | -26 | 3 | . | -19 | 1
COC(=O)CS[C@H]1CCN(S(=O)(=O)c2ccc(Cl)s2)C1 | . | . | . | . | . | -18
COc1ccc(-c2nnc(NC(=O)c3ccc(S(=O)(=O)N4CCc5ccccc5C4)cc3)o2)cc1 | 2 | 31 | 1 | 76* | . | -5
CNC(=O)c1nnsc1S(=O)c1ccc(Cl)cc1 (stereo not drawn) | 40* | -8 | 79* | 23 | 10 | 3
O=C(c1cc([N+](=O)[O-])ccc1Cl)N1c2ccccc2Sc2ccccc21 | -3 | -13 | 2 | -40 | -8 | 62*
COc1ccc(CC(=O)N(CCN2CCOCC2)c2nc3ccc(SC)cc3s2)cc1OC | . | . | . | . | . | 29*
COc1ccc(OC)c(Nc2nc(CC(=O)NCCC3=CCCCC3)cs2)c1 | . | . | . | . | . | 22*
Cc1cccc(NS(=O)(=O)c2ccc(C)c(C(=O)NC3CCN(Cc4ccccc4)CC3)c2)c1 | . | -4 | 0 | . | 3 | 47*
Cc1nc([N+](=O)[O-])c(Sc2nc3ccccc3[nH]2)n1Cc1ccccc1 | 38* | -24 | 0 | -7 | 16 | -16
CCOc1cccc(/C=N/NC(=S)Nc2cc(S(=O)(=O)N3CCOCC3)ccc2N2CCOCC2)c1O | 2 | 16 | 60* | -6 | -3 | .
O=C(Nc1ccccc1F)N1CCC[C@H](Cc2nc(-c3ccsc3)no2)C1 | . | . | . | . | . | 3
COc1ccc(S(=O)(=O)N2CCN(C)CC2)cc1C(C)(C)C | . | . | . | . | . | -14
O=C(Nc1cc(C(F)(F)F)cc(C(F)(F)F)c1)c1ccc(S(=O)(=O)N2CCCCCC2)cc1 | . | . | . | . | . | -8
CC(=NNC(=O)COc1ccccc1)c1cccs1 | . | . | . | . | . | -5
O=C(CSCc1ccccc1)NCC1CN(c2cccc(Cl)c2)C(=O)O1 (stereo not drawn) | . | . | . | . | . | -2
CC(C)c1ccc2c(c1)CCC1C(C)(CN)CCCC21C (stereo not drawn) | 12 | -21 | -1 | 107* | -3 | 11
CCCCCc1cc(OC)cc2c1C(=O)OC(C)(C)O2 | . | 3 | 72* | . | -4 | -61
Cc1ccc(C)c(-c2csc(Nc3ncccn3)n2)c1 | 0 | -16 | 1 | -5 | 1 | -9
CCC(=O)N1CCc2ccc(NC(=O)c3ccc(F)c(F)c3)cc2C1 | . | . | . | . | . | -7
O=S(=O)(c1ccc2c(c1)CCCC2)N1CCC[C@H](Cc2nc(C3CC3)no2)C1 | . | . | . | . | . | -9
SMILES | RecA intein inh | PrP 5UTR inh | PfHsp40 rescue | BJeLR lethal | PrPC TRFRET | PriA SSB inh
COc1cc2c(cc1OC)C(c1ccc(O)cc1)NCC2 (stereo not drawn) | -1 | -2 | 74* | -23 | -2 | 0
O=C1c2cccc3cccc(c23)C(=O)N1N=Cc1c(O)n(-c2ccccc2)c(=O)[nH]c1=O | . | . | . | . | . | -3
CCC(NC(=O)c1ccccc1NC(=O)c1ccccc1)C(=O)OC (stereo not drawn) | -1 | -11 | ? | -1 | -1 | 52*
O=C1C(=O)c2ccc(-c3ccccc3)cc2-c2ccccc21 | 8 | -36 | 1 | 110* | 0 | -12
Cc1cc(NC(c2ccc(Cl)cc2)c2ccc3cccnc3c2O)no1 (stereo not drawn) | 1 | 40 | 44* | -6 | 18 | 82
CC(C)(C)c1ccc(-c2nc(C#N)c(N3CCCCC3)o2)cc1 | . | . | . | . | . | 73*
COC(=O)/C(=C1/Oc2ccc(C(C)(C)C)cc2S1)C(F)(F)F | . | -57 | 0 | 1 | 4 | 2
CCCCSc1nc(C)cc(SCC(=O)N/N=C/c2cccc(OC)c2O)n1 | 1 | 17 | 104* | 7 | 9 | .
COc1ccccc1C1c2ccc3ccccc3c2Oc2ncn(CCN(C)C)c(=N)c21 (stereo not drawn) | 5 | . | -1 | 13 | -11 | 9
COc1cc([N+](=O)[O-])cc(/C=N/NC(=O)c2cncc(Br)c2)c1O | 11 | . | 780* | -14 | 5 | .
